The source of these data is PubChem BioAssay (Tox21).

A short description of assay [1]: Caspase-3/7 induction in HepG2 cells by small molecules, qHTS assay (AID 1346978). Also: nearly all actives have a fitted effect of over 15% in size. The procedure, abridged: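 Caspase-3/7 induction was measured by Caspase-Glo 3/7 luminescence (30 min, room temperature) after a 17 hr compound exposure of wild-type HepG2 cells seeded at 2,000 per well and pre-incubated 5 hr.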
(In general: qHTS replaces the single test concentration by a dilution series.)

Assay [2] is described as follows: Caspase-3/7 induction in CHO-K1 cells by small molecules, qHTS cell viability counter screen (AID 1346979). Also: nearly all actives have a fitted effect of over 35% in size. Also: potency is read from the fitted curve at half-maximal effect. The procedure, abridged:
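CHO-K1 wt, 1,500 cells/well; 5hr pre-incubation 37C/5% CO2; compound pin transfer (DMSO); 16hr exposure; CellTiter-Fluor added, 1hr, fluorescence read.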

The nature of assay [3]: Caspase-3/7 induction in CHO-K1 cells by small molecules, qHTS assay (AID 1346980). Also: nearly all actives have a fitted effect of over 15% in size. The procedure, abridged: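 Luminescent Caspase-Glo 3/7 read (30min, room temperature) quantified apoptosis induction. Cells were wild-type CHO-K1, treated with compound for 17hr at 37 C and 5% CO2.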
A short description of assay [4]: Caspase-3/7 induction in HepG2 cells by small molecules, qHTS cell viability counter screen (AID 1346981). Also: nearly all actives have a fitted effect of over 30% in size. Also: potency is read from the fitted curve at half-maximal effect. The gist of the method:
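Wild-type HepG2 cells (2,000/well) were allowed to settle for 5 hr at 37 C, 5% CO2, then dosed with compounds in DMSO by pin transfer. After 16 hr at 37 C, CellTiter-Fluor was added and fluorescence read 1 hr later.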

In assay [5] the target is Nuclear receptor subfamily 1 group I member 2 (Homo sapiens) (UniProt O75469). Nature of the assay: CYP3A4 induction through human pregnane X receptor (PXR) by small molecules, qHTS assay (AID 1346984). Also: nearly all actives have a fitted effect of over 40% in size. The procedure, abridged:
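DPX-2 cells (HepG2 co-transfected with PXR and CYP3A4 promoter-luciferase) treated with compounds 24 h at 37C; luciferin-IPA CYP3A4 substrate 3uM final added for 3 h, then One-Glo; luminescence read. qHTS format.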

For assay [6] the target is unchanged. In words: Human pregnane X receptor (PXR) activation by small molecules, qHTS assay (AID 1346985). Also: nearly all actives have a fitted effect of over 40% in size. The gist of the method:
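DPX-2 cells (HepG2 co-transfected with a PXR response element and a CYP3A4-promoter luciferase construct) were seeded at 2,000 per well, rested 5 hr at 37C, then exposed to DMSO-dissolved compounds for 24 hr. Activation was read as luciferase luminescence.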

The target of assay [7] is Cytochrome P450 2C19 (Homo sapiens) (UniProt P33261). Nature of the assay: Cytochrome P450 Family 2 Subfamily C Member 19 (CYP2C19) small molecule antagonists: luciferase reporter qHTS assay (AID 1671197). Also: nearly all actives have a fitted effect of over 65% in size. Also: potency is read from the fitted curve at half-maximal effect. The procedure, abridged:
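Inhibition of CYP2C19 was scored from loss of luminescence in a P450-Glo proluciferin substrate assay, NADPH-started and run 1 h at 37C, with ketoconazole as positive control.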
(In general: A reporter such as luciferase makes a cellular process visible.)

Assay [8] concerns the target Cytochrome P450 2C9 (Homo sapiens) (UniProt P11712). In words: Cytochrome P450 Family 2 Subfamily C Member 9 (CYP2C9) small molecule antagonists: luciferase reporter qHTS assay (AID 1671198). Also: nearly all actives have a fitted effect of over 50% in size. Also: potency is read from the fitted curve at half-maximal effect. The gist of the method:
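Enzyme-substrate mix preincubated with compound 10 min at room temperature; reaction started with NADPH regeneration solution, 1 h 37C. Luminescent luciferin product read after 20 min detection reagent.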

Assay [9] deals with Cytochrome P450 1A2 (Homo sapiens) (UniProt P05177). Nature of the assay: Cytochrome P450 Family 1 Subfamily A Member 2 (CYP1A2) small molecule antagonists: luciferase reporter qHTS assay (AID 1671199). Also: nearly all actives have a fitted effect of over 50% in size. Also: potency is read from the fitted curve at half-maximal effect. The procedure, abridged: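 Human CYP1A2 activity measured with a P450-Glo proluciferin substrate; compounds in DMSO preincubated 10 min at room temperature with enzyme-substrate mix, then NADPH regeneration system added for 1 h. Luciferin detection reagent, 20 min, luminescence read.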
Sequence of Cytochrome P450 1A2 (Homo sapiens) (P05177 whole entry, looked up): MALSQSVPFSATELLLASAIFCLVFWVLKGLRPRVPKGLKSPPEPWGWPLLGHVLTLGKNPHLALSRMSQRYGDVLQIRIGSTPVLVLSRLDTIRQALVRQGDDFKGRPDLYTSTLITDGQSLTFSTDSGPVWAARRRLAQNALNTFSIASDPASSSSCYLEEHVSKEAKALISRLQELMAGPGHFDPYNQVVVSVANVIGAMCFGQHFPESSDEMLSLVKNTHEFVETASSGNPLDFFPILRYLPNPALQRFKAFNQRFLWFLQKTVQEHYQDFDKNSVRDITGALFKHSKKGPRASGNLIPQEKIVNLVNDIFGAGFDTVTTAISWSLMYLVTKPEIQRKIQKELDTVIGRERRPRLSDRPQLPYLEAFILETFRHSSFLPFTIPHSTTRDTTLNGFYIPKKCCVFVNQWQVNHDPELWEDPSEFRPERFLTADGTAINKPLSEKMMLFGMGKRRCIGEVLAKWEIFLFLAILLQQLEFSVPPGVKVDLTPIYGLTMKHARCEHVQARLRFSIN

For assay [10], the target named is Voltage-gated inwardly rectifying potassium channel KCNH2 (Homo sapiens) (UniProt Q12809). In words: Human Ether-a-go-go-Related Gene (hERG) channel small molecule antagonists: fluorescence cell-based qHTS assay (AID 1671200).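 Also: hERG-expressing U2OS cells given a thallium stimulus after FluxOR II dye loading; series mostly up to about 77 µM; nearly all actives have a fitted effect of over 50% in size.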 The gist of the method:
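Read-out: thallium influx as a surrogate for potassium, tracked as fluorescence (480 nm ex/540 nm em) every second for 2 min after Stimulus Buffer addition in dye-loaded hERG-U2OS cells.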
(In general: hERG is a cardiac potassium channel; its block is linked to QT prolongation.)

In assay [11] the target is Cytochrome P450 3A4 (Homo sapiens) (UniProt P08684). Nature of the assay: Cytochrome P450 Family 3 Subfamily A Member 4 (CYP3A4) small molecule antagonists: luciferase reporter qHTS assay (AID 1671201). Also: series mostly up to about 120 µM; nearly all actives have a fitted effect of over 50% in size. The procedure, abridged:
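Luminescent readout (RLU) proportional to CYP3A4 activity, from luciferin generated off a proluciferin substrate. Enzyme–substrate mix plus compound 10 min at room temp, NADPH regeneration 1 h, detection reagent 20 min.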

Assay [12] addresses Nuclear receptor subfamily 1 group I member 2 (Homo sapiens) (UniProt O75469). In words: Human pregnane X receptor (PXR) small molecule agonists, qHTS assay (AID 1346982). Also: nearly all actives have a fitted effect of over 35% in size. The gist of the method: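 PXR-Luc HepG2 cells (CYP3A4 promoter-driven luciferase) were seeded in medium with 5% charcoal-stripped FBS, left 5 hr at 37 C, then exposed to compounds in DMSO for 24 hr. Luminescence was read after ONE-Glo addition.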

Assay [13] deals with Cytochrome P450 2D6 (Homo sapiens) (UniProt P10635). In words: Cytochrome P450 Family 2 Subfamily D Member 6 (CYP2D6) small molecule antagonists: luciferase reporter qHTS assay (AID 1671196). The procedure, abridged: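 CYP2D6 enzyme–substrate mix was held with compound for 10 min at room temperature, then NADPH regeneration solution was added and the reaction ran 1 h at room temperature. Luciferin product was detected by luminescence after 20 min with detection reagent.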
Sequence of Cytochrome P450 2D6 (Homo sapiens) (P10635 whole entry, looked up): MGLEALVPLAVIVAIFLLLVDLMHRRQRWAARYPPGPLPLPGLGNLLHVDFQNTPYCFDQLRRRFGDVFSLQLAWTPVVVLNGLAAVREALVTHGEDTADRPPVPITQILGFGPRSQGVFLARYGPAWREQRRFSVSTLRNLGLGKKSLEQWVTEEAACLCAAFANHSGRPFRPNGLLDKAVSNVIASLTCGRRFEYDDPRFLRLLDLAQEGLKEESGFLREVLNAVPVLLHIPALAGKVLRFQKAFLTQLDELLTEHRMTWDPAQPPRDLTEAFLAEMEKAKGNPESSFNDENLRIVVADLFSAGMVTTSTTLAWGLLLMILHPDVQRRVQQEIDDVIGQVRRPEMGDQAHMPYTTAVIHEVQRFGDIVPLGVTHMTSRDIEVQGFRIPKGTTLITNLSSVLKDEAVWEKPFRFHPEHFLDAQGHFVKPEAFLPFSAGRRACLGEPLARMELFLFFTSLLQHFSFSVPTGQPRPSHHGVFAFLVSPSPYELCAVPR

Unmarked numbers belong to inactive results. Inconclusive results are not listed. Active and inactive are the calls of the source. Calls follow the shape of the dose curve; as a rule, active = well fitted curve in the direction sought with a large enough effect in the repeat runs; inconclusive = weak or mixed curves; inactive = no such curve, though single readings can be large; an effect the other way counts as inactive or inconclusive.

Sequence of Cytochrome P450 2C19 (Homo sapiens) (P33261 whole entry, looked up): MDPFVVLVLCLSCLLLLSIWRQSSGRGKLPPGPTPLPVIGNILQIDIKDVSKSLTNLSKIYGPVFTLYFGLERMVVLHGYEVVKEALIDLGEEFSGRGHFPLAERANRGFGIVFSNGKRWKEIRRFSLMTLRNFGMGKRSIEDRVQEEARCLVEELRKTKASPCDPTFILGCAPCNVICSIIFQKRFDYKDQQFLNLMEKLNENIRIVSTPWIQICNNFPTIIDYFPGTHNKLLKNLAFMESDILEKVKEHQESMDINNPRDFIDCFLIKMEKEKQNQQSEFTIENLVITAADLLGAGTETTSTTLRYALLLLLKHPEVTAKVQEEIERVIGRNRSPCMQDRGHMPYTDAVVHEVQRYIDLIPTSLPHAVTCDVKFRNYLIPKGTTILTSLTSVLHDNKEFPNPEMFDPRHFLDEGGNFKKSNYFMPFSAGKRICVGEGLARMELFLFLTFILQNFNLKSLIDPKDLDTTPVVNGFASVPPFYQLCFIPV
Sequence of Cytochrome P450 2C9 (Homo sapiens) (P11712 whole entry, looked up): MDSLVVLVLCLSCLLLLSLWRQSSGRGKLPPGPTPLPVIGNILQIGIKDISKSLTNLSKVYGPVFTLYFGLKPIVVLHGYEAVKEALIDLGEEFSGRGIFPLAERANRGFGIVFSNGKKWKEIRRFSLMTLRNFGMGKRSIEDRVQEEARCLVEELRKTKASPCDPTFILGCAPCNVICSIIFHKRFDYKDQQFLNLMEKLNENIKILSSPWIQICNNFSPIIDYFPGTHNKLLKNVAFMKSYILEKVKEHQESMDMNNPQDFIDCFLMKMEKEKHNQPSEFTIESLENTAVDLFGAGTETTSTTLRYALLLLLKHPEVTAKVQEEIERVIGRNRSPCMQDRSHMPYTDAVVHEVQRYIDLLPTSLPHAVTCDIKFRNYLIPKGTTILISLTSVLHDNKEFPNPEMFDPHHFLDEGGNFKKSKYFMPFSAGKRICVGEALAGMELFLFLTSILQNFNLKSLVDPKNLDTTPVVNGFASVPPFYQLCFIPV
Sequence of Cytochrome P450 3A4 (Homo sapiens) (P08684 whole entry, looked up): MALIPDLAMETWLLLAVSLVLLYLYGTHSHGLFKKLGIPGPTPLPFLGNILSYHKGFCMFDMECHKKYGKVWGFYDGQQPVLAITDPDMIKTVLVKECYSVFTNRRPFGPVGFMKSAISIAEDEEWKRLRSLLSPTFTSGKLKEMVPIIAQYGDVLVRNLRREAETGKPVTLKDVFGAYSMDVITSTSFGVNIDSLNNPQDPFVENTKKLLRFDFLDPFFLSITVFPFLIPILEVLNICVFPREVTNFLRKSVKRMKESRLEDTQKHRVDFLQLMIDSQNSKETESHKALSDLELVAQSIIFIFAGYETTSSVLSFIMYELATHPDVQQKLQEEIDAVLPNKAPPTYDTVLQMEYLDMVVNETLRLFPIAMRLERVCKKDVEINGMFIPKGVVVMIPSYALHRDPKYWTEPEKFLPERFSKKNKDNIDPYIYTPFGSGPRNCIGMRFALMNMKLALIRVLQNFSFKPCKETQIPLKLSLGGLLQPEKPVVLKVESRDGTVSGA
Sequence of Voltage-gated inwardly rectifying potassium channel KCNH2 (Homo sapiens) (Q12809 whole entry, looked up): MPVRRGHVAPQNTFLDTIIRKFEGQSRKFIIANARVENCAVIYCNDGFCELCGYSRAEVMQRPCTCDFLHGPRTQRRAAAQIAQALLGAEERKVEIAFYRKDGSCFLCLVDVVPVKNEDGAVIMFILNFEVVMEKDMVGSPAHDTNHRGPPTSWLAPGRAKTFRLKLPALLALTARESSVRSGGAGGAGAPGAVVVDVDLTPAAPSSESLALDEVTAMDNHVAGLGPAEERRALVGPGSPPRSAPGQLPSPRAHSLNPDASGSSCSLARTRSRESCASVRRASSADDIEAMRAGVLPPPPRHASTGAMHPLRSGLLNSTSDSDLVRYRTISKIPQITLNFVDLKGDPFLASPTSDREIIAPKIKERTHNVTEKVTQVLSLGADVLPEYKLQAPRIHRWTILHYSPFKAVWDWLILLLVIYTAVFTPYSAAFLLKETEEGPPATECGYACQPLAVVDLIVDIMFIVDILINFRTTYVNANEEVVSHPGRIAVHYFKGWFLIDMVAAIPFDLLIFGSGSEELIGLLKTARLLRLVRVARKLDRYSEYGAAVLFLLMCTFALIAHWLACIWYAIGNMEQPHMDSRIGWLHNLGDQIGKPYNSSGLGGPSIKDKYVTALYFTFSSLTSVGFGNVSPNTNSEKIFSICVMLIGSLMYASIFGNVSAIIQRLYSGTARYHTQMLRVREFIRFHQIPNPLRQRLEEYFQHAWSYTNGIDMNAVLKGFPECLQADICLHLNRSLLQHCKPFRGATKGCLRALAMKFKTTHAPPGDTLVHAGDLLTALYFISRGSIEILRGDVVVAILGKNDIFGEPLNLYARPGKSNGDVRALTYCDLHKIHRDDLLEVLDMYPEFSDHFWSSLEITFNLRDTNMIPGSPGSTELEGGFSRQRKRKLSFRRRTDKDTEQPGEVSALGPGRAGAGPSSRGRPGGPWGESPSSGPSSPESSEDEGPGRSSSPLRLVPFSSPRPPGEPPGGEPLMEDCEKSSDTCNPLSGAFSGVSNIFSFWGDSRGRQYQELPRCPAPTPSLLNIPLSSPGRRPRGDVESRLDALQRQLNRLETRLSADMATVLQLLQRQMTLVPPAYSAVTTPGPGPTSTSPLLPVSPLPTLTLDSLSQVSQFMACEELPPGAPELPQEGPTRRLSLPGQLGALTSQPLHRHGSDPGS
Sequence of Nuclear receptor subfamily 1 group I member 2 (Homo sapiens) (O75469 whole entry, looked up): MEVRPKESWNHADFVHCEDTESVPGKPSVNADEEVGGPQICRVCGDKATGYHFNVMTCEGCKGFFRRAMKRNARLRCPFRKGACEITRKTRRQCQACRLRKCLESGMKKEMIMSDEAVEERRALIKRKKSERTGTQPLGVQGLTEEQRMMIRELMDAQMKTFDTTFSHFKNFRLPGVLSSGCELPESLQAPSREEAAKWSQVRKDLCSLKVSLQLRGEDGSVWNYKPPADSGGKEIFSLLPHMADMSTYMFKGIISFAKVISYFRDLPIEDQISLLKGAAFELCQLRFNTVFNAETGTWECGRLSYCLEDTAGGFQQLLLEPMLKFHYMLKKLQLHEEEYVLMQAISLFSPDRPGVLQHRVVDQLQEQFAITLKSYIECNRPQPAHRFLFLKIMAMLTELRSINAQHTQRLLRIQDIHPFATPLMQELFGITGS

With `CC(=O)Oc1cc(C(C)C)c(OCCN(C)C)cc1C`, the Potency entry in assay [1], in assay [2], in assay [4], in assay [5], in assay [6] and in assay [7] was “inactive” throughout. The Potency result in assay [8], in assay [10] and in assay [11] was “inactive” in each case. Also, the outcome in assay [3] was inactive. The Potency in assay [9] is 5.12 µM (active).
Turning to `Nc1cccc(S(=O)(=O)O)c1`, the Potency result in assay [1], in assay [2], in assay [4], in assay [12], in assay [7] and in assay [9] was “inactive” in each case. The Potency result in assay [10] and in assay [11] was “inactive” in each case. For the same molecule, in assay [3], the result was inactive.
Consider `CN1C(=O)CC(c2ccccc2)C1=O` (stereo not drawn), for which the Potency result in assay [1], in [2], in assay [4], in assay [13], in assay [7] and in assay [9] was “inactive” each time. Moreover, in assay [10], the Potency entry is “inactive”. For the same molecule, the result in assay [3] was inactive.
With `O=C(O)[C@@H]1CSCN1`, the Potency entry in assay [1], in assay [2], in assay [4], in assay [5], in [6] and in [7] was “inactive” each time. For the same molecule, the Potency entry in assay [8], in assay [9], in assay [10] and in assay [11] was “inactive” throughout. For the same molecule, in assay [3], the call was inactive.
In the case of `CC1=NN(c2cc(Cl)c(S(=O)(=O)O)cc2Cl)C(=O)C1N=Nc1ccc(S(=O)(=O)O)cc1` (stereo not drawn), the Potency result in [1], in assay [13], in [7], in assay [8], in assay [9] and in [10] was “inactive” in each case. For the same molecule, the Potency result in assay [11] is “inactive”. Besides, the Potency in assay [2] is 54.5 µM (active); in assay [4] it was 48.6 µM (active). The outcome in [3] was inactive.
`Cc1onc(-c2ccccc2)c1C(=O)Cl`: the Potency result in [1], in assay [2], in assay [4], in assay [13], in assay [7] and in assay [8] was “inactive” in each case. In addition, the Potency entry in assay [9], in [10] and in assay [11] was “inactive” each time. Also, the outcome in assay [3] was inactive.
Regarding `CC1=C2[C@H](/C=C(\C)C(=O)O)CC[C@@H](C)[C@H]2CC1`, the Potency result in [1], in assay [2], in assay [4], in assay [10] and in [11] was “inactive” in each case. In [3], the outcome was inactive. Besides, the Potency was 73.7 µM (active) in assay [7], 65.6 µM (active) in assay [8] and 65.6 µM (active) in [9].
Turning to `CCOC(=O)c1ccccc1O`, the Potency entry in assay [1], in assay [2], in assay [4], in [5], in assay [6] and in [13] was “inactive” in each case. Besides, the Potency entry in [7], in assay [8], in assay [9], in assay [10] and in assay [11] was “inactive” throughout. Besides, the molecule was called inactive in [3].
As for `CC1(C)S[C@@H]2[C@H](NC(=O)C(C(=O)O)c3ccccc3)C(=O)N2[C@H]1C(=O)O` (stereo partly drawn), the Potency entry in [1], in assay [2], in [4], in [5], in assay [6] and in assay [13] was “inactive” throughout. The Potency result in assay [7], in assay [8], in assay [9], in [10] and in assay [11] was “inactive” in each case. Also, in assay [3], the call was inactive.
As for `CCC(=O)Nc1ccc(O)cc1`, the Potency entry in assay [1], in [2], in assay [4], in assay [5], in [6] and in [13] was “inactive” in each case. For the same molecule, the Potency entry in assay [7], in assay [8], in [9], in assay [10] and in assay [11] was “inactive” each time. For the same molecule, in assay [3], the result was inactive.
Turning to `CC(=O)OC1C2(C)CCC(C2)C1(C)C` (stereo not drawn), the Potency result in [1], in assay [2], in [4], in [12], in assay [7] and in assay [8] was “inactive” throughout. Moreover, the Potency entry in assay [10] and in assay [11] was “inactive” throughout. In [3], the result was inactive.
